Results filed as inconclusive are left out. Activity calls are given as the source filed them. Calls follow the shape of the full dose curve. Numbered stars: 1 amine (or outer) side, 2 acyl side, 3 side chain; on linkers, the order of the positions; unused ones are H or OH. Bridge positions count the residues as written; N and C are the ends. Square brackets hold non-standard residues; d marks the D form. Peptide text beside a SMILES is read from it. * marks the point of attachment. ξ: configuration not given here. ξhTyr(3S-OH,4S-OH,3'-OSO3H) = NC(C(=O)O)[C@H](O)[C@@H](O)c1ccc(O)c(OS(=O)(=O)O)c1; Orn(4R-OH,5R-OH) = O=C([C@H](C[C@@H](O)[C@@H](O)N[*:3])N[*:1])[*:2]; X2 = CCCCCOc1ccc(-c2cc(-c3ccc(C(=O)*)cc3)no2)cc1; X3 = C[C@H]1CN([*:1])C(C(=O)[*:2])[C@H]1O; ξGln(3R-OH) = NC(=O)C[C@@H](O)C(N)C(=O)O; ξPro(4R-OH) = O=C(O)C1C[C@@H](O)CN1; ξThr(3R) = C[C@@H](O)C(N)C(=O)O
Test: Confirmatory qHTS for VERO E6 Cytotoxicity Assay: Counterscreen for SARS-CoV-2 CPE Assay (AID 1508605); also: nearly all actives have a fitted effect of over 60% in size; also: potency is read from the fitted curve at half-maximal effect; as to activity change, negative = cytotoxic: % is scaled to controls: 0 for no effect and ±100 for the full control effect
Conditions: cell viability luminescence; series mostly up to 20 µM; activity change, negative = cytotoxic: at the top concentration

Question: With CCC(=O)c1cc(-c2ccc(Cl)cc2)n(-c2ccc(S(N)(=O)=O)cc2)c1C as the compound, how does the “activity change, negative = cytotoxic” value read?
Answer: -7.68% (inactive)

Question: Which “activity change, negative = cytotoxic” value does the source give for Cn1nc(C(C)(C)C)cc1C(=O)N[C@@H](Cc1cccc(Cl)c1)C(=O)NCC#N here?
Answer: 1.87% (inactive)

Question: With C[C@@H]1O[C@@H](O[C@H]2[C@H](OC(=O)[C@]34CCC(C)(C)C[C@H]3C3=CCC5[C@@]6(C)C[C@H](O)[C@H](O[C@@H]7O[C@H](CO)[C@@H](O)[C@H](O)[C@H]7O)[C@@](C)(CO)C6[C@H](O)C[C@@]5(C)[C@]3(C)C[C@H]4O)OC[C@H](O)[C@@H]2O)[C@H](O)[C@H](O)[C@H]1O[C@@H]1OC[C@@H](O)[C@H](O[C@H]2OC[C@](O)(CO)[C@H]2O)[C@H]1O (some centres not stated) as the compound, how does the activity change, negative = cytotoxic read?
Answer: -21.6% [at 3.67 µM] (inactive)

Question: For COc1ccccc1OCCN1CC(COc2cccc3[nH]c4ccccc4c23)OCC1=O (configuration not stated), which “activity change, negative = cytotoxic” value is on record?
Answer: -24.4% (inactive)

Question: Which “activity change, negative = cytotoxic” value does the source give for Cc1[nH]c(/C=C2\C(=O)Nc3ccc(S(=O)(=O)N(C)c4cccc(Cl)c4)cc32)c(C)c1C(=O)N1CCN(C)CC1 here?
Answer: -11.4% (inactive)

Question: Which “activity change, negative = cytotoxic” value does the source give for CN1CCC(c2cn(C)c3ccc(OS(=O)(=O)c4c(F)cccc4F)cc23)CC1 here?
Answer: -16.8% (inactive)

Question: For CN1CC[C@@H](c2c(O)cc(O)c3c(=O)cc(-c4ccc(C(F)(F)F)cc4Cl)oc23)[C@@H]1CO, which “activity change, negative = cytotoxic” value is on record?
Answer: -12.8% (inactive)

Question: Which “activity change, negative = cytotoxic” value does the source give for COc1ccc(CN2CCN(CCCSc3cc(C(C)(C)C)c(O)c(C(C)(C)C)c3)CC2)c(OC)c1OC here?
Answer: -0.19% [at 6.64 µM] (inactive)

Question: With C[C@@H]1O[C@@H](O[C@H]2[C@H](OC(=O)[C@]34CCC(C)(C)C[C@H]3C3=CCC5[C@@]6(C)CC[C@H](O[C@@H]7O[C@H](CO[C@@H]8OC[C@H](O)[C@H](O)[C@H]8O)[C@@H](O)[C@H](O)[C@H]7O)C(C)(C)C6CC[C@@]5(C)[C@]3(C)C[C@H]4O)OC[C@@H](O)[C@@H]2O)[C@H](O)[C@H](O[C@@H]2OC[C@](O)(CO)[C@H]2O)[C@H]1O[C@@H]1OC[C@H](O)[C@H](O[C@@H]2OC[C@@H](O)[C@H](O)[C@H]2O)[C@H]1O (some centres not stated) as the compound, how does the Potency read?
Answer: 1910 nM (active)

Question: Which “activity change, negative = cytotoxic” value does the source give for COc1ccccc1OCCNCC(O)CCOc1cccc2[nH]c3ccccc3c12 (configuration not stated) here?
Answer: -12.1% (inactive)

Question: With CCc1cccc(CC)c1-n1c(C=C(C)C)c(C(=O)N2CCNCC2)cc(-c2nc(-c3ccc(C(F)(F)F)cc3)cs2)c1=O as the compound, how does the “activity change, negative = cytotoxic” value read?
Answer: -25.8% [at 10 µM] (inactive)

Question: For CN(C)S(=O)(=O)c1ccc(NC(=S)N2CCC(C(O)(c3ccccc3)c3ccccc3)CC2)cc1, which “activity change, negative = cytotoxic” value is on record?
Answer: -13.9% (inactive)

Test: Confirmatory qHTS for activators (rescue) of SARS-CoV-2 Cytopathic Effect (CPE) (AID 1508606); also: nearly all actives have a fitted effect of over 70% in size; also: potency is read from the fitted curve at half-maximal effect; as to CPE rescue (activation): 0% is about no effect
Conditions: Vero E6 SARS-CoV-2 CPE rescue, viability luminescence; series mostly up to 20 µM; CPE rescue (activation): at the top concentration

Question: With CCC(=O)c1cc(-c2ccc(Cl)cc2)n(-c2ccc(S(N)(=O)=O)cc2)c1C as the compound, how does the “CPE rescue (activation)” value read?
Answer: 27.3% (inactive)

Question: For Cn1ncc2cc(-c3cnc(N)c(Cl)c3N3CCC4(CCNC4=O)CC3)ccc21, which Potency is on record?
Answer: 2820 nM (active)

Question: With Cn1nc(C(C)(C)C)cc1C(=O)N[C@@H](Cc1cccc(Cl)c1)C(=O)NCC#N as the compound, how does the Potency read?
Answer: 224 nM (active)

Question: Which “CPE rescue (activation)” value does the source give for COc1ccccc1OCCN1CC(COc2cccc3[nH]c4ccccc4c23)OCC1=O (configuration not stated) here?
Answer: -3.59% (inactive)

Question: With Cc1[nH]c(/C=C2\C(=O)Nc3ccc(S(=O)(=O)N(C)c4cccc(Cl)c4)cc32)c(C)c1C(=O)N1CCN(C)CC1 as the compound, how does the “CPE rescue (activation)” value read?
Answer: -8.58% (inactive)

Question: Which Potency does the source give for CN1CCC(c2cn(C)c3ccc(OS(=O)(=O)c4c(F)cccc4F)cc23)CC1 here?
Answer: 11200 nM (active)

Question: Which Potency does the source give for COc1ccccc1OCCNCC(O)CCOc1cccc2[nH]c3ccccc3c12 (configuration not stated) here?
Answer: 10000 nM (active)

Question: Which “CPE rescue (activation)” value does the source give for CCc1cccc(CC)c1-n1c(C=C(C)C)c(C(=O)N2CCNCC2)cc(-c2nc(-c3ccc(C(F)(F)F)cc3)cs2)c1=O here?
Answer: -10.8% [at 10 µM] (inactive)

Test: Confirmatory qHTS to identify inhibitors of SARS-CoV-2 cell entry (AID 1645844); also: nearly all actives have a fitted effect of over 45% in size; also: potency is read from the fitted curve at half-maximal effect; as to activity, negative = inhibition: % is scaled to controls: 0 for no effect and ±100 for the full control effect
Conditions: SARS-CoV-2 pseudotyped particle cell entry, luciferase; series mostly up to 57.2 µM; activity, negative = inhibition: at the top concentration
How it was run: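 HEK293-ACE2 cells were pretreated 1 h with compound, then infected with MLV-based pseudoparticles bearing C-terminally truncated Wuhan-Hu-1 spike for 48 h at 37C; luciferase luminescence normalized to spike PP and bald PP wells.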

Question: With CCN(CC)CCOCCOC(=O)C(CC)(CC)c1ccccc1 as the compound, how does the “activity, negative = inhibition” value read?
Answer: -37.1% (inactive)

Question: Which Potency does the source give for CCOC(=O)[C@H]1O[C@@H]1C(=O)N[C@@H](CC(C)C)C(=O)NCCC(C)C here?
Answer: 68.1 nM (active)

Question: Which Potency does the source give for Nc1nc(=O)n([C@H]2C[C@H](O)[C@@H](CO)O2)cc1F here?
Answer: 10.8 nM (active)

Test: Cytotoxicity counterscreen for inhibitors of SARS-CoV-2 cell entry (AID 1645845); also: nearly all actives have a fitted effect of over 50% in size; as to activity change, negative = cytotoxicity: % is scaled to controls: 0 for no effect and ±100 for the full control effect
Conditions: cell viability (SARS-CoV-2 entry assay cells); series mostly up to 57.1 µM; activity change, negative = cytotoxicity: at the top concentration; outcome: at the top concentration
How it was run: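 HEK293-ACE2 cells (Expi293F stably expressing human ACE2) seeded overnight, then compound for 1 h plus 48 h at 37C. Viability as ATP content by luminescence; normalized to wells with cells and media-only wells.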

Question: Which “outcome” value does the source give for CCN(CC)CCOCCOC(=O)C(CC)(CC)c1ccccc1 here?
Answer: inactive

Question: Which “outcome” value does the source give for COc1ccc2c3c1O[C@H]1C[C@@H](O)C=C[C@@]31CCN(C)C2 here?
Answer: inactive

Question: With CC1(C)Cc2c(sc(NC(=S)NC(=O)c3ccccc3)c2C(=O)O)CO1 as the compound, how does the “activity change, negative = cytotoxicity” value read?
Answer: 3.22% (inactive)

Question: With CCOC(=O)[C@H]1O[C@@H]1C(=O)N[C@@H](CC(C)C)C(=O)NCCC(C)C as the compound, how does the “outcome” value read?
Answer: inactive

Question: With CCCCCOc1ccc(-c2cc(-c3ccc(C(=O)N[C@H]4C[C@@H](O)[C@@H](O)NC(=O)C5[C@@H](O)[C@@H](C)CN5C(=O)C([C@H](O)CC(N)=O)NC(=O)C([C@H](O)[C@@H](O)c5ccc(O)c(OS(=O)(=O)O)c5)NC(=O)C5C[C@@H](O)CN5C(=O)C([C@@H](C)O)NC4=O)cc3)no2)cc1 (stereo partly drawn) (X2-[Orn(4R-OH,5R-OH)][ξThr(3R)][ξPro(4R-OH)][ξhTyr(3S-OH,4S-OH,3'-OSO3H)][ξGln(3R-OH)][X3]; lactam 1-C) as the compound, how does the “outcome” value read?
Answer: inactive [at 27.1 µM]

Question: For Cc1onc(-c2ccccc2)c1C(=O)N[C@@H]1C(=O)N2[C@@H]1SC(C)(C)[C@@H]2C(=O)O, which “activity change, negative = cytotoxicity” value is on record?
Answer: 0.683% (inactive)

Question: With C[C@]12CC[C@@H]3c4ccc(OC(=O)c5ccccc5)cc4CC[C@H]3[C@@H]1CC[C@@H]2O as the compound, how does the “activity change, negative = cytotoxicity” value read?
Answer: -13.4% (inactive)

Question: Which “activity change, negative = cytotoxicity” value does the source give for Cn1ncc2cc(-c3cnc(N)c(Cl)c3N3CCC4(CCNC4=O)CC3)ccc21 here?
Answer: -6.62% (inactive)

Question: Which “activity change, negative = cytotoxicity” value does the source give for CCOc1nc2cccc(C(=O)OCc3oc(=O)oc3C)c2n1Cc1ccc(-c2ccccc2-c2noc(O)n2)cc1 here?
Answer: 4.14% (inactive)

Question: Which “activity change, negative = cytotoxicity” value does the source give for Nc1nc(=O)n([C@H]2C[C@H](O)[C@@H](CO)O2)cc1F here?
Answer: -47.4% (inactive)

Question: Which Potency does the source give for CCC(=O)NS(=O)(=O)c1ccc(-c2c(-c3ccccc3)noc2C)cc1 here?
Answer: inactive

Question: Which “activity change, negative = cytotoxicity” value does the source give for Cc1[nH]c(/C=C2\C(=O)Nc3ccc(S(=O)(=O)N(C)c4cccc(Cl)c4)cc32)c(C)c1C(=O)N1CCN(C)CC1 here?
Answer: -23.1% (inactive)

Question: For COC(=O)N(C)c1c(N)nc(-c2nn(Cc3ccccc3F)c3ncccc23)nc1N, which Potency is on record?
Answer: inactive

Question: With C[C@H](O)[C@H](O)[C@H]1CNc2nc(N)[nH]c(=O)c2N1 as the compound, how does the “activity change, negative = cytotoxicity” value read?
Answer: 2.89% (inactive)

Question: For CN1CC[C@@H](c2c(O)cc(O)c3c(=O)cc(-c4ccc(C(F)(F)F)cc4Cl)oc23)[C@@H]1CO, which “activity change, negative = cytotoxicity” value is on record?
Answer: -11.4% (inactive)

Question: With CCc1ccc(Cc2ccc3c(c2)[C@]2(OC3)O[C@H](CO)[C@@H](O)[C@H](O)[C@H]2O)cc1 as the compound, how does the “activity change, negative = cytotoxicity” value read?
Answer: -14.8% (inactive)

Question: With CN(C)CCOc1cc(-c2cn[nH]c2)ccc1NC(=O)C1COc2ccccc2O1 (configuration not stated) as the compound, how does the “outcome” value read?
Answer: inactive

Question: With CCCSc1nc(N[C@@H]2C[C@H]2c2ccc(F)c(F)c2)c2nnn([C@@H]3C[C@H](OCCO)[C@@H](O)[C@H]3O)c2n1 as the compound, how does the “outcome” value read?
Answer: inactive

Question: For CC1(C)OC(=O)C(OCC2CC2)=C1c1ccc(S(C)(=O)=O)cc1, which “outcome” value is on record?
Answer: inactive
